Data from the supplement of paper PMC6522484.
± gives the standard deviation of the averaged measurements.

Legend:
DLD1 [1] = assay: cell viability (CellTiter-Glo) relative to plate median (fraction of plate median); higher = more viable cells; conditions: 5 µM; treatment time 24 h; reporter: 7TFP
Summary of the method: (§1)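 On parallel plates, a Tecan F500 reader recorded either firefly luciferase or CellTiterGlo luminescence. The plates held colorectal cancer cells stably transduced with lentiviral TCF/Wnt firefly luciferase reporters (7TFP or TCF4/Wnt), seeded in 384-well format and treated 24 h later with library compounds at a final 5 µM for 24 h. Per-well signals were normalised to the plate median (webcellHTS2, additive, no log transformation), and two independent replicates were averaged.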

HCT116 = assay: as above; conditions: 5 µM; treatment time 24 h; reporter: TCF4/Wnt
Summary of the method: as §1

SW480 [2] = assay: as above; conditions: 5 µM; treatment time 24 h; reporter: 7TFP
Summary of the method: as §1

DLD1 [3] = assay: TCF/Wnt firefly luciferase reporter signal relative to plate median (fraction of plate median); higher = higher Wnt reporter signal; conditions: 5 µM; treatment time 24 h; reporter: 7TFP
Summary of the method: as §1

SW480 [4] = assay: as above; conditions: 5 µM; treatment time 24 h; reporter: 7TFP
Summary of the method: as §1

Compound	cell viability (DLD1 [1])	cell viability (HCT116)	cell viability (SW480 [2])	TCF/Wnt firefly luciferase reporter signal (DLD1 [3])	TCF/Wnt firefly luciferase reporter signal (SW480 [4])
NCC(=O)CCC(=O)O	1.01 ± 0.021	1.06 ± 0.042	1.01 ± 0.021	1.1 ± 0.071	1.07 ± 0.021
COc1ccc([C@H]2COc3c(ccc(O)c3OC)C2)c(OC)c1O	1.01 ± 0.038	0.95 ± 0.052	1.03 ± 0.014	0.987 ± 0.13	0.878 ± 0.069
NC(=O)c1cnccn1	0.988 ± 0.045	0.9595 ± 0.0035	1.02 ± 0.05	1.02 ± 0.13	0.942 ± 0.083
O=C(O)c1ccccc1OP(=O)(O)O	0.9465 ± 0.0035	0.9665 ± 0.0092	0.911 ± 0.028	0.939 ± 0.042	0.932 ± 0.04
O=C(/C=C/c1ccc(O)c(O)c1)O[C@H](Cc1ccc(O)c(O)c1)C(=O)O	1.04 ± 0.014	0.947 ± 0.09	0.998 ± 0.031	0.854 ± 0.015	0.934 ± 0.054
CC1=C(/C=C/C(C)=C/C=C/C(C)=C\C(=O)O)C(C)(C)CCC1	1.02 ± 0.05	0.949 ± 0.1	0.967 ± 0.012	0.827 ± 0.097	0.872 ± 0.044
O=c1cc(-c2ccc(O)cc2)oc2cc(O)ccc12	1.06 ± 0.13	0.987 ± 0.1	0.987 ± 0.033	0.92 ± 0.11	1.04 ± 0.028
COc1ccc2cc([C@H](C)C(=O)O)ccc2c1	1.02 ± 0.039	0.981 ± 0.083	1.045 ± 0.0071	0.969 ± 0.13	0.941 ± 0.065
CNCCC(Oc1ccc(C(F)(F)F)cc1)c1ccccc1 (stereo not given)	0.9505 ± 0.00071	0.952 ± 0.12	0.948 ± 0.069	1.2 ± 0.26	0.993 ± 0.052
CC1(C)CC23C(=O)CCC(O)C2(C)CCC13 (stereo not given)	1.05 ± 0.15	1.065 ± 0.0071	1.01 ± 0.049	0.942 ± 0.11	1.04 ± 0.074
CC(=O)NCCCCCC(=O)O	0.987 ± 0.047	1.01 ± 0.027	1.035 ± 0.0071	1.01 ± 0.068	1.04 ± 0.07
CC(C)CCC[C@@H](C)[C@H]1CC[C@H]2[C@@H]3CC[C@@H]4C[C@H](O)CC[C@]4(C)[C@H]3CC[C@]12C	1.06 ± 0.028	1.01 ± 0.033	1.02 ± 0.076	0.985 ± 0.036	1.03 ± 0.07
COc1c2ccoc2cc2oc(C)cc(=O)c12	0.967 ± 0.016	0.973 ± 0.12	0.92 ± 0.0042	0.894 ± 0.012	0.986 ± 0.034
O=C(O)CCC(=O)c1ccc(-c2ccccc2)cc1	1.04 ± 0.073	0.947 ± 0.12	0.962 ± 0.018	1 ± 0.095	1.04
C[C@H](CCC(=O)O)[C@H]1CC[C@H]2[C@@H]3CC[C@@H]4C[C@H](O)CC[C@]4(C)[C@H]3CC[C@]12C	1.11 ± 0.11	1.17 ± 0.15	1.04 ± 0.028	1.21 ± 0.11	1.16 ± 0.014
C/C=C/CCC(=O)c1cc(C)c(O)cc1O [Sohirnone A]	1.04 ± 0.09	1.06 ± 0.1	0.9585 ± 0.0078	1.02 ± 0.082	0.969 ± 0.044
Cc1cc(-c2ccccc2)nnc1NCCN1CCOCC1	1.005 ± 0.0071	0.946 ± 0.077	1.03 ± 0.014	1.02 ± 0.035	1.05 ± 0.057
Cc1cc(O)cc(C)c1Cl	0.903 ± 0.012	0.8955 ± 0.0021	0.918 ± 0.13	0.881 ± 0.059	1.01
N=C(N)NS(=O)(=O)c1ccc(N)cc1	0.943 ± 0.044	0.892 ± 0.057	0.981 ± 0.027	0.962 ± 0.033	0.986 ± 0.048
CCOC(=O)N1CCC(=C2c3ccc(Cl)cc3CCc3cccnc32)CC1	0.987 ± 0.047	0.896 ± 0.064	0.962 ± 0.068	1.08 ± 0.19	0.94 ± 0.032
CC(NCCC(c1ccccc1)c1ccccc1)c1ccccc1 (stereo not given)	0.982 ± 0.04	1.02 ± 0.021	1 ± 0.051	0.9435 ± 0.0035	0.92 ± 0.015
CC(=O)/C(=C\c1ccccc1)CC(=O)O	0.984 ± 0.037	1.03 ± 0.047	1 ± 0.05	0.894 ± 0.0085	0.996 ± 0.02
O=c1c(O)c(-c2ccc(O)c(O)c2)oc2cc(O)ccc12	0.989 ± 0.073	0.948 ± 0.028	0.969 ± 0.019	1.01 ± 0.097	0.923 ± 0.11
COc1cc2c(cc1OC)-c1c(oc3cc(O)cc(O)c3c1=O)CO2	0.988 ± 0.12	0.972 ± 0.096	0.972 ± 0.0042	1.22 ± 0.05	1.03 ± 0.035
CO/N=C(\C(=O)N[C@@H]1C(=O)N2C(C(=O)O)=C(COC(N)=O)CS[C@H]12)c1ccco1	0.915 ± 0.088	0.949 ± 0.023	0.938 ± 0.027	0.976 ± 0.1	1.13 ± 0.028
CN(C)c1ccc2nc3ccc(=[N+](C)C)cc-3sc2c1	1 ± 0.052	0.878 ± 0.021	1.16 ± 0.071	1.06 ± 0.078	1.11 ± 0.021
C/C=C/C/C=C/CCC(=O)[C@H]1O[C@H]1C(N)=O [Cerulenin]	0.927 ± 0.092	0.951 ± 0.069	0.946 ± 0.018	1.01 ± 0.11	0.993 ± 0.025
C[C@H]1COC2=C1C(=O)C(=O)c1c2ccc2c1CCCC2(C)C	1.15 ± 0.2	1.12 ± 0.042	1.08 ± 0.014	1.05 ± 0.096	0.906 ± 0.12
CC1(C)[C@@H](O[C@H]2O[C@H](C(=O)O)[C@@H](O)[C@H](O)[C@H]2O[C@@H]2O[C@H](C(=O)O)[C@@H](O)[C@H](O)[C@H]2O)CC[C@]2(C)[C@H]3C(=O)C=C4[C@@H]5C[C@@](C)(C(=O)O)CC[C@]5(C)CC[C@@]4(C)[C@]3(C)CC[C@@H]12	1.04 ± 0.042	1.14	1.02 ± 0.03	1.22 ± 0.13	1.16 ± 0.092
C[N+](C)(C)C[C@H](O)CC(=O)[O-]	0.964 ± 0.028	0.976 ± 0.022	0.965 ± 0.014	0.921 ± 0.014	0.961 ± 0.069
